In PubChem BioAssay (NCI):
This is part of a sample that, as a whole, favours compounds with a hit. Of some 79,000 tested, about 15% had one in any assay. Calls of active or inactive are those of the source. No stated cut-off is given here; in the data, active means growth inhibition above about 70%; inactive means the rest.

Assays:
[1] = NCI Yeast Anticancer Drug Screen. Data for the wt1 strain (AID 149);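 further: 0% = growth of vehicle-treated wt1 cultures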; conditions: S. cerevisiae wt1 strain (SPY 50644) growth inhibition, stronger effect = higher value
How it was run: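 Each compound is tested on wt1 yeast and the loss of growth versus vehicle gives the inhibition value.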

[2] = NCI Yeast Anticancer Drug Screen. Data for the rad50EPP+ strain (AID 151);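 further: 0% = growth of vehicle-treated control cultures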; conditions: S. cerevisiae rad50 mutant strain, stronger effect = higher value
How it was run: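 Read-out is yeast growth inhibition relative to vehicle; cells used were the rad50EPP+ strain.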

[3] = NCI Yeast Anticancer Drug Screen. Data for the mgt1 strain (AID 153); conditions: S. cerevisiae mgt1 mutant growth inhibition, stronger effect = higher value
How it was run: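 Measured: inhibition of mgt1 yeast growth by compound, normalized to vehicle-treated cultures.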

[4] = NCI Yeast Anticancer Drug Screen. Data for the rad50 strain (AID 155);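 further: 0% = growth of vehicle-only cultures of the same strain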; conditions: S. cerevisiae rad50 strain growth inhibition, stronger effect = higher value
How it was run: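 Vehicle-treated cultures provide the reference for the growth inhibition reported for compound-exposed, repair-deficient yeast.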

[5] = NCI Yeast Anticancer Drug Screen. Data for the mec2-1 strain (AID 157); conditions: S. cerevisiae mec2-1 strain, stronger effect = higher value
How it was run: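 Using mec2-1 yeast: add compound, measure growth, express inhibition versus vehicle-treated cultures.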

[6] = NCI Yeast Anticancer Drug Screen. Data for the rad14 strain (AID 159);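 further: 0% = growth of vehicle-treated control cultures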; conditions: S. cerevisiae rad14 strain growth inhibition, stronger effect = higher value
How it was run: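 Inhibition of growth is reported for a repair-deficient yeast mutant following compound treatment, calculated relative to cultures that received vehicle.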

[7] = NCI Yeast Anticancer Drug Screen. Data for the sgs1 mgt1 strain (AID 161);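 further: 0% = growth of cultures given vehicle only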; conditions: S. cerevisiae sgs1 mgt1 strain, stronger effect = higher value
How it was run: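 This yeast growth screen uses a strain with defined DNA-repair lesions; compound-treated growth is compared with vehicle-treated growth.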

[8] = NCI Yeast Anticancer Drug Screen. Data for the CLN2oe strain (AID 163);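 further: 0% = growth of vehicle-only control cultures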; conditions: S. cerevisiae CLN2oe strain, stronger effect = higher value
How it was run: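 Whole-cell yeast growth assay. A strain engineered for altered cell-cycle control received compound, and inhibition relative to vehicle-treated cultures was recorded.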

[9] = NCI Yeast Anticancer Drug Screen. Data for the cln2 rad14 strain (AID 165);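 further: 0% = growth equal to vehicle treated cultures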; conditions: S. cerevisiae cln2 rad14 strain, stronger effect = higher value
How it was run: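 Yeast strain cln2 rad14, bearing defects in cell cycle control and DNA repair, serves as the test system; values reflect growth inhibition compared with vehicle.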

[10] = NCI Yeast Anticancer Drug Screen. Data for the bub3 strain (AID 167); conditions: S. cerevisiae bub3 mutant strain, stronger effect = higher value
How it was run: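 Mutant yeast screening strain plus compound; vehicle-treated cultures serve as the 0% inhibition reference.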

[11] = NCI Yeast Anticancer Drug Screen. Data for the wt2 strain (AID 169); conditions: S. cerevisiae wt2 strain growth inhibition, stronger effect = higher value
How it was run: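 Treated yeast vs. vehicle-treated yeast: growth inhibition determined.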

[12] = NCI Yeast Anticancer Drug Screen. Data for the mlh1 strain (AID 171);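 further: 0% = growth of vehicle-treated control cultures of the same strain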; conditions: S. cerevisiae mlh1 strain growth inhibition, stronger effect = higher value
How it was run: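 A yeast strain with a defined genetic lesion serves as the test organism. Cultures receive compound or vehicle, and growth is measured.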

[13] = NCI Yeast Anticancer Drug Screen. Data for the sgs1 strain (AID 173);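 further: 0% = growth of vehicle-only control cultures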; conditions: S. cerevisiae sgs1 mutant, stronger effect = higher value
How it was run: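 A genetically defined yeast mutant is incubated with the test compound, and its growth is compared to that of the same strain given vehicle.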

[14] = NCI Yeast Anticancer Drug Screen. Data for the mlh1 rad18 strain (AID 175); conditions: S. cerevisiae mlh1 rad18 strain growth inhibition, stronger effect = higher value
How it was run: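 Steps: expose repair-defective yeast to compound; measure growth; express inhibition against vehicle-treated controls.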

[15] = NCI Yeast Anticancer Drug Screen. Data for the rad18 strain (AID 177); conditions: S. cerevisiae rad18 mutant growth inhibition, stronger effect = higher value
How it was run: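 Measured value is growth inhibition of a yeast strain bearing a DNA repair alteration, referenced to vehicle-treated cells.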

[16] = at 5.0 µM (retest, dose inferred, filed as 0.5)
[17] = at 50.0 µM (retest, dose inferred, filed as 5.0)

Measured: growth inhibition

C#CC1=CC(=O)C(OC)=CC1=O
active: [1]; at 33.0 µM 90% | [1]; at 100.0 µM 98% | [2]; at 33.0 µM 95% | [2]; at 100.0 µM 98% | [3]; at 33.0 µM 99% | [3]; at 100.0 µM 99% | [4]; at 11.0 µM 94% | [4]; at 33.0 µM 98% | [4]; [17] 99% | [4]; at 100.0 µM 98% | [5]; at 11.0 µM 89% | [5]; at 33.0 µM 99% | [5]; [17] 99% | [5]; at 100.0 µM 99% | [6]; at 11.0 µM 82% | [6]; at 33.0 µM 99% | [6]; at 100.0 µM 99% | [7]; [17] 99% | [8]; at 33.0 µM 88% | [8]; at 100.0 µM 99% | [9]; [17] 99% | [10]; at 11.0 µM 88% | [10]; at 33.0 µM 99% | [10]; [17] 99% | [10]; at 100.0 µM 99% | [11]; at 33.0 µM 97% | [11]; at 100.0 µM 99% | [12]; at 11.0 µM 96% | [12]; at 33.0 µM 99% | [12]; at 100.0 µM 99% | [13]; at 11.0 µM 98% | [13]; at 33.0 µM 100% | [13]; at 100.0 µM 99% | [14]; [16] 77% | [14]; [17] 99% | [15]; at 3.7 µM 83% | [15]; at 11.0 µM 96% | [15]; at 33.0 µM 99% | [15]; at 100.0 µM 99%
inactive: [1]; at 1.2 µM -2% | [1]; at 3.7 µM -1% | [1]; at 11.0 µM 23% | [2]; at 1.2 µM 9% | [2]; at 3.7 µM 21% | [2]; at 11.0 µM 43% | [3]; at 1.2 µM 0% | [3]; at 3.7 µM 11% | [3]; at 11.0 µM 48% | [4]; at 1.2 µM 14% | [4]; at 3.7 µM 34% | [4]; [16] 53% | [4]; at 50.0 µM 30.4% | [5]; at 1.2 µM 0% | [5]; at 3.7 µM 14% | [5]; [16] 23% | [5]; at 50.0 µM 62% | [6]; at 1.2 µM 12% | [6]; at 3.7 µM 21% | [7]; [16] 54% | [7]; at 50.0 µM 32.5% | [8]; at 1.2 µM 2% | [8]; at 3.7 µM 14% | [8]; at 11.0 µM 29% | [9]; [16] 39% | [9]; at 50.0 µM 47.4% | [10]; at 1.2 µM -6% | [10]; at 3.7 µM 0% | [10]; [16] 21% | [10]; at 50.0 µM 65.2% | [11]; at 1.2 µM -6% | [11]; at 3.7 µM 2% | [11]; at 11.0 µM 48% | [12]; at 1.2 µM 3% | [12]; at 3.7 µM 16% | [13]; at 1.2 µM 11% | [13]; at 3.7 µM 34% | [14]; at 50.0 µM 66.2% | [15]; at 1.2 µM 40%

O=C(CSS(=O)(=O)O)c1ccccc1
inactive: [1]; at 1.2 µM 0% | [1]; at 3.7 µM 5% | [1]; at 11.0 µM 2% | [1]; at 33.0 µM 5% | [1]; at 100.0 µM 12% | [2]; at 1.2 µM -4% | [2]; at 3.7 µM -9% | [2]; at 11.0 µM 11% | [2]; at 33.0 µM 67% | [3]; at 1.2 µM -1% | [3]; at 3.7 µM -3% | [3]; at 11.0 µM -1% | [3]; at 33.0 µM 2% | [3]; at 100.0 µM 7% | [4]; at 1.2 µM -1% | [4]; at 3.7 µM -1% | [4]; [16] 6% | [4]; at 11.0 µM 2% | [4]; at 33.0 µM 2% | [4]; [17] 54% | [4]; at 50.0 µM 10.8% | [4]; at 100.0 µM 16% | [5]; at 1.2 µM -4% | [5]; at 3.7 µM -5% | [5]; [16] -15% | [5]; at 11.0 µM 0% | [5]; at 33.0 µM 9% | [5]; [17] -6% | [5]; at 50.0 µM 19.9%
active: [2]; at 100.0 µM 91%
